Experimental data reported in the supplement of paper PMC4022240.
± gives the standard deviation.

Key:
Test in all cases: peptide microarray binding signal (635 nm), min-max normalized on array (fraction of array maximum); higher = stronger binding
[1] = molecular target: T1, HaloTag-ATRX ADD domain (163-292)
T1 chain: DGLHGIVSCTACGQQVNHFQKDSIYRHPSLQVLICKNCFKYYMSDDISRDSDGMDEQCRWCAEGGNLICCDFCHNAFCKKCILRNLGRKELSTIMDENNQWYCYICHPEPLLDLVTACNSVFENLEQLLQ
How it was run: (§1)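 For each library, binding signal was taken as the triplicate-spot mean intensity and then min-max scaled. Spots of histone 13-mer peptide–cellulose conjugates on nitrocellulose, printed in triplicate with a Cy3 tracer, were probed for 1 h at 4°C with either biotin-labelled HaloTag reader fusions (10 nM to 1 μM) and streptavidin-Alexa Fluor 647 or rabbit histone antibodies (1:10,000 to 1:2,000) and anti-rabbit Alexa 647. Readout at 635 nm came from an Axon GenePix 4000B.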

[2] = molecular target: HaloTag-ING2 PHD (mouse Ing2 200-280)
How it was run: as §1

[3] = molecular target: anti-H3K4me3 antibody ab8580
How it was run: as §1

[4] = molecular target: anti-H3K9me3 antibody ab8898
How it was run: as §1

[5] = peptide region: H3 11-23, peptide modifications: H3K14me1 H3K18ac, binder concentration: 1:2,000 dilution
[6] = peptide region: H3 11-23, peptide modifications: H3K14me1 H3K18ac, binder concentration: 1:10,000 dilution
[7] = peptide region: H3 11-23, peptide modifications: H3K14ac H3K18me1, binder concentration: 1:2,000 dilution
[8] = peptide region: H3 11-23, peptide modifications: H3K14ac H3K18me1, binder concentration: 1:10,000 dilution
[9] = peptide region: H3 11-23, peptide modifications: H3K14ac H3R17me2s, binder concentration: 1:2,000 dilution
[10] = peptide region: H3 11-23, peptide modifications: H3K14ac H3R17me2s, binder concentration: 1:10,000 dilution
[11] = peptide region: H3 5-17, peptide modifications: H3S10ph, binder concentration: 1:2,000 dilution
[12] = peptide region: H3 5-17, peptide modifications: H3S10ph, binder concentration: 1:10,000 dilution
[13] = peptide region: H3 11-23, peptide modifications: H3K14ac H3R17me1, binder concentration: 1:2,000 dilution
[14] = peptide region: H3 11-23, peptide modifications: H3K14ac H3R17me1, binder concentration: 1:10,000 dilution

## TGGKAPRKQLATK [H3 11-23 T G G Kme A P R Kac Q L A T K]
[1]; peptide region: H3 11-23, peptide modifications: H3K14me1 H3K18ac, binder concentration: 50 nM
  peptide microarray binding signal: 0.00715 ± 0.00026
[1]; peptide region: H3 11-23, peptide modifications: H3K14me1 H3K18ac, binder concentration: 500 nM
  peptide microarray binding signal: 0.014 ± 0.00051
[2]; peptide region: H3 11-23, peptide modifications: H3K14me1 H3K18ac, binder concentration: 10 nM
  peptide microarray binding signal: 0.014 ± 0.0016
[2]; peptide region: H3 11-23, peptide modifications: H3K14me1 H3K18ac, binder concentration: 100 nM
  peptide microarray binding signal: 0.0363 ± 0.0088
[3]; [5]
  peptide microarray binding signal: 0.007 ± 0.001
[3]; [6]
  peptide microarray binding signal: 0.00331 ± 0.0003
[4]; [5]
  peptide microarray binding signal: 0.00159 ± 1.9e-05
[4]; [6]
  peptide microarray binding signal: 0.00127 ± 3.4e-05

## TGGKAPRKQLATK [H3 11-23 T G G Kac A P R Kme Q L A T K]
[1]; peptide region: H3 11-23, peptide modifications: H3K14ac H3K18me1, binder concentration: 50 nM
  peptide microarray binding signal: 0.00759 ± 8.2e-05
[1]; peptide region: H3 11-23, peptide modifications: H3K14ac H3K18me1, binder concentration: 500 nM
  peptide microarray binding signal: 0.012 ± 0.00073
[2]; peptide region: H3 11-23, peptide modifications: H3K14ac H3K18me1, binder concentration: 10 nM
  peptide microarray binding signal: 0.0187 ± 0.0021
[2]; peptide region: H3 11-23, peptide modifications: H3K14ac H3K18me1, binder concentration: 100 nM
  peptide microarray binding signal: 0.0405 ± 0.011
[3]; [7]
  peptide microarray binding signal: 0.0114 ± 0.0027
[3]; [8]
  peptide microarray binding signal: 0.00725 ± 0.00036
[4]; [7]
  peptide microarray binding signal: 0.00275 ± 0.00016
[4]; [8]
  peptide microarray binding signal: 0.00219 ± 0.0001

## TGGKAPRKQLATK [H3 11-23 T G G Kac A P Rme2s K Q L A T K]
[1]; peptide region: H3 11-23, peptide modifications: H3K14ac H3R17me2s, binder concentration: 50 nM
  peptide microarray binding signal: 0.00621 ± 0.00011
[1]; peptide region: H3 11-23, peptide modifications: H3K14ac H3R17me2s, binder concentration: 500 nM
  peptide microarray binding signal: 0.0112 ± 0.00066
[2]; peptide region: H3 11-23, peptide modifications: H3K14ac H3R17me2s, binder concentration: 10 nM
  peptide microarray binding signal: 0.0167 ± 0.00051
[2]; peptide region: H3 11-23, peptide modifications: H3K14ac H3R17me2s, binder concentration: 100 nM
  peptide microarray binding signal: 0.02487 ± 0.00023
[3]; [9]
  peptide microarray binding signal: 0.00702 ± 0.00068
[3]; [10]
  peptide microarray binding signal: 0.00628 ± 0.00011
[4]; [9]
  peptide microarray binding signal: 0.00362 ± 0.00034
[4]; [10]
  peptide microarray binding signal: 0.00219 ± 3.5e-05

## QTARKSTGGKAPR [H3 5-17 Q T A R K Sph T G G K A P R]
[1]; peptide region: H3 5-17, peptide modifications: H3S10ph, binder concentration: 50 nM
  peptide microarray binding signal: 0.00589 ± 6.1e-05
[1]; peptide region: H3 5-17, peptide modifications: H3S10ph, binder concentration: 500 nM
  peptide microarray binding signal: 0.0117 ± 0.0012
[2]; peptide region: H3 5-17, peptide modifications: H3S10ph, binder concentration: 10 nM
  peptide microarray binding signal: 0.00955 ± 0.00078
[2]; peptide region: H3 5-17, peptide modifications: H3S10ph, binder concentration: 100 nM
  peptide microarray binding signal: 0.0203 ± 0.002
[3]; [11]
  peptide microarray binding signal: 0.00142 ± 0.0001
[3]; [12]
  peptide microarray binding signal: 0.0024 ± 0.00015
[4]; [11]
  peptide microarray binding signal: 0.000785 ± 1.3e-05
[4]; [12]
  peptide microarray binding signal: 0.0011 ± 1.1e-05

## TGGKAPRKQLATK [H3 11-23 T G G Kac A P Rme K Q L A T K]
[1]; peptide region: H3 11-23, peptide modifications: H3K14ac H3R17me1, binder concentration: 50 nM
  peptide microarray binding signal: 0.0113 ± 0.0011
[1]; peptide region: H3 11-23, peptide modifications: H3K14ac H3R17me1, binder concentration: 500 nM
  peptide microarray binding signal: 0.0152 ± 0.00047
[2]; peptide region: H3 11-23, peptide modifications: H3K14ac H3R17me1, binder concentration: 10 nM
  peptide microarray binding signal: 0.0182 ± 0.0058
[2]; peptide region: H3 11-23, peptide modifications: H3K14ac H3R17me1, binder concentration: 100 nM
  peptide microarray binding signal: 0.0339 ± 0.014
[3]; [13]
  peptide microarray binding signal: 0.00517 ± 0.00077
[3]; [14]
  peptide microarray binding signal: 0.00719 ± 0.0015
[4]; [13]
  peptide microarray binding signal: 0.00569 ± 0.00047
[4]; [14]
  peptide microarray binding signal: 0.00404 ± 0.00028
